Consider seven compounds from PubChem BioAssay (Tox21).

Test [1] is described as follows: qHTS assay for small molecule agonists of the p53 signaling pathway (AID 651631; calls by dose curve; further: nearly all actives have a fitted effect of over 15% in size; further: potency means the concentration at half of the fitted maximal effect). The method in brief:
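Beta-lactamase reporter activity under p53 response elements was quantified in HCT-116 cells by FRET fluorescence, following 16 h incubation with test compounds at 37 °C and 2 h substrate development at room temperature.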

Test [2] is described as follows: qHTS assay for small molecules that induce genotoxicity in human embryonic kidney cells expressing luciferase-tagged ATAD5 (AID 651632). Further: nearly all actives have a fitted effect of over 15% in size. In outline: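 Luminescence read-out: after 16 hr compound exposure at 37C, ATAD5-luciferase HEK293T cells received Amplite, 30 min RT, then CCD imaging. A rise in signal marks genotoxic stress.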
Background: Quantitative high-throughput screening tests each substance at several concentrations.

A short description of test [3]: qHTS assay for small molecule agonists of the p53 signaling pathway - cell viability (AID 651633; calls by dose curve; further: nearly all actives have a fitted effect of over 30% in size; further: potency means the concentration at half of the fitted maximal effect). The method in brief: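 p53RE-bla cells, seeded at 4,000 per well and rested 5 h at 37 C/5% CO2, received compounds in DMSO for 16 h at 37 C. CellTiter-Glo was then added, and luminescence was read after 30 min at room temperature to gauge cytotoxicity.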
Test [4] is described as follows: qHTS assay for small molecules that induce genotoxicity in human embryonic kidney cells expressing luciferase-tagged ATAD5 - cell viability (AID 651634; calls by dose curve; further: nearly all actives have a fitted effect of over 25% in size). The method in brief:
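HEK293T ATAD5-luc cells, 2,000/well; compound 15.5 hr, 37C/5% CO2; CellTiter-Fluor 30 min, 37C; fluorescence read.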

The nature of test [5]: qHTS assay for small molecule disruptors of the mitochondrial membrane potential - cell viability (AID 720634; calls by dose curve;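 further: human HepG2 liver cancer cells; series mostly up to about 83 µM; nearly all actives have a fitted effect of over 20% in size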). In outline:
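Luminescence from CellTiter-Glo (ATP content) gave viability in HepG2 cells, read in the same wells as the MMP dye assay after 1 hr compound exposure at 37 C.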

The nature of test [6]: qHTS assay to test for compound auto fluorescence at 590 nm (red) in HepG2 cells (AID 720674). The method in brief:
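Intrinsic compound fluorescence in the red window (Ex/Em 540/590 nm) is measured in attached HepG2 cells exposed for 1 hr, DMSO vehicle as baseline, benchmarked to Rose Bengal sodium.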

The nature of test [7]: qHTS assay to test for compound auto fluorescence at 535 nm (green) in HepG2 cells (AID 720675).
The nature of test [8]: qHTS assay to test for compound auto fluorescence at 460 nm (blue) in HEK293 cells (AID 720678). In outline:
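HEK293, 2,000 cells/well, 10% dialyzed FBS; attach 4-5 hr 37C; pin compound or DMSO; o/n 37C/5% CO2; fluorescence 405/460 nm; triamterene-equivalent units.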

The nature of test [9]: qHTS assay to test for compound auto fluorescence at 590 nm (red) in HEK293 cells (AID 720679). In outline: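 Intensity at 540nm excitation and 590nm emission is reported as Rose Bengal sodium-equivalent autofluorescence. Measurements followed overnight exposure (37C, 5% CO2) of HEK293 cells, 2,000 per well, to 23 nL compound.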
Test [10] is described as follows: qHTS assay to test for compound auto fluorescence at 535 nm (green) in HEK293 cells (AID 720680).
Test [11] can be described thus: qHTS assay to test for compound auto fluorescence at 460 nm (blue) in HEK293 cell free culture (AID 720681). In outline:
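Test compounds were pinned into cell-free culture medium (DMEM with 10% FBS) and fluorescence was read directly at Ex/Em 405/460 nm. Signals were expressed as fluorescence equivalents of triamterene, with DMSO vehicle as control.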

Test [12] can be described thus: qHTS assay to test for compound auto fluorescence at 535 nm (green) in HEK293 cell free culture (AID 720682). The method in brief: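 Each library compound, or DMSO control, is added by pintool to medium alone, comprising DMEM and 10% FBS. Emission at 535 nm following 485 nm excitation is quantified against fluorescein.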
A short description of test [13]: qHTS assay to test for compound auto fluorescence at 590 nm (red) in HEK293 cell free culture (AID 720683). In outline:
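Tox21 10K library compounds were pinned into cell-free DMEM with 10% FBS and fluorescence was read at excitation 540 nm. Activity is expressed as Rose Bengal sodium equivalency.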

Test [14] is described as follows: qHTS assay to test for compound auto fluorescence at 590 nm (red) in HepG2 cell free culture (AID 720684). In outline: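 Readout: intrinsic compound fluorescence at 590 nm emission after 540 nm excitation, scaled to Rose Bengal sodium. Matrix was cell-free MEM with 10% FBS; DMSO vehicle wells served as control.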
The nature of test [15]: qHTS assay to test for compound auto fluorescence at 460 nm (blue) in HepG2 cell free culture (AID 720685). The method in brief:
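Cell-free plates of MEM plus 10% FBS received 23 nL compound or DMSO vehicle; blue-channel (405/460 nm) intensity scored against triamterene as reference fluorophore.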

Test [16] is described as follows: qHTS assay to test for compound auto fluorescence at 535 nm (green) in HepG2 cell free culture (AID 720686).
A short description of test [17]: qHTS assay to test for compound auto fluorescence at 460 nm (blue) in HepG2 cells (AID 720687). The method in brief: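 Cells (2,000/well in MEM with 10% FBS) attached overnight at 37 C, then were exposed to compound or DMSO for 1 hr at 37 C, 5% CO2. Fluorescence read at Ex/Em 405/460 nm, expressed as triamterene-equivalent signal.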
In test [18] the target is Glucocorticoid receptor (Homo sapiens) (UniProt P04150). Briefly: qHTS assay to identify small molecule agonists of the glucocorticoid receptor (GR) signaling pathway (AID 720691; active means well fitted activation curve with a large enough effect in the signal ratio in the repeat runs, not every such curve was filed as active; the % refers to the signal ratio). The method in brief:
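HeLa GR-bla reporter line; cells pre-incubated 4 h, compound in DMSO 18 h at 37 C; LiveBLAzer B/G FRET substrate 2 h RT; fluorescence intensity read-out.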

Test [19] shares this target. The experiment in a line: qHTS assay to identify small molecule antagonists of the glucocorticoid receptor (GR) signaling pathway (AID 720692; active means well fitted inhibition curve with a large enough effect in the signal ratio in the repeat runs, not every such curve was filed as active; the % refers to the signal ratio). The method in brief:
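Read-out: beta-lactamase FRET substrate fluorescence, 2 h at room temperature, in HeLa cells stably carrying a GRE-driven bla reporter. Compounds were co-incubated with 5 nM dexamethasone agonist (final) for 18 h at 37 C.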

Test [20] is described as follows: qHTS assay for small molecule disruptors of the mitochondrial membrane potential (AID 720635). In outline: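 HepG2 cells (2,000/well) attached overnight at 37C, then took compound for 1 hr at 37C, 5% CO2. Mito-MPS dye was added for 30 min; fluorescence was read at 490/535 nm (monomers) and 540/590 nm (aggregates).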

The structures appear in SMILES notation. Values without a mark were called inactive. Records with an inconclusive call do not appear. The source made the active and inactive calls. Unless noted, the call rests on the fitted dose curve; in most records, active means well fitted curve in the direction sought with a large enough effect in the repeat runs; inconclusive means weak or mixed curves; inactive means no such curve, though single readings can be large; an effect the other way counts as inactive or inconclusive.

Glucocorticoid receptor (Homo sapiens), sequence (P04150 whole entry, looked up): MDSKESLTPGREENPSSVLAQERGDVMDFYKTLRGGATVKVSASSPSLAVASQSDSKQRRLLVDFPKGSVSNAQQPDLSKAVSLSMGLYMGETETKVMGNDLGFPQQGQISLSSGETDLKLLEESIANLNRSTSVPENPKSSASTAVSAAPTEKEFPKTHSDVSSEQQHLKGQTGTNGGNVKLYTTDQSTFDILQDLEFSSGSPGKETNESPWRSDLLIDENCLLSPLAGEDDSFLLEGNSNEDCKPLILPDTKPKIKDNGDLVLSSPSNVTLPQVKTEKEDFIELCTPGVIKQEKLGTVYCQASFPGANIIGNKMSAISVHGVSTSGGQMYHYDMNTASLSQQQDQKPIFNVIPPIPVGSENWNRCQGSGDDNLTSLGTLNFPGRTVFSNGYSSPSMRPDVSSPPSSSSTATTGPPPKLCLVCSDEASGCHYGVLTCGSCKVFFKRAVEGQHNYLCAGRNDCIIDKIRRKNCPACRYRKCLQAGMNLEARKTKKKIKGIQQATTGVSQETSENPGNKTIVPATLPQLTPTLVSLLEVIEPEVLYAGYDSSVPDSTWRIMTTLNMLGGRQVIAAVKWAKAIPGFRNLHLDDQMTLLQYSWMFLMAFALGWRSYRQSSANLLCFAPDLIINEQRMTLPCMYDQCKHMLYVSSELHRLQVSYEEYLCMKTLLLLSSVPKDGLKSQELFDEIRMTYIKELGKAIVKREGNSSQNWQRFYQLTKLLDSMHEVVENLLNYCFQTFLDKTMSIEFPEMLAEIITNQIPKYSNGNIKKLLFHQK

For the compound `[Cl][Nd]([Cl])[Cl]`, the Potency result in test [1], in [2], in [3], in test [4], in test [8] and in test [11] was “inactive” throughout. Besides, the Potency entry in test [15], in test [17], in test [18] and in test [19] was “inactive” each time. Further, the result in test [5], in [6], in [7], in test [9], in test [10] and in test [12] was inactive. For the same compound, the call in test [13], in [14] and in test [16] was inactive.
For the compound `COc1ccc(-c2cc(C(F)F)nn2-c2ccc(S(N)(=O)=O)cc2)cc1F`, the Potency entry in test [1], in test [2], in test [3], in test [4], in [8] and in test [11] was “inactive” each time. For the same compound, the Potency entry in test [15] and in test [17] was “inactive” each time. The call in test [5], in test [6], in test [7], in test [9], in test [10] and in [12] was inactive. Besides, the compound was called inactive in [13], in test [14] and in [16].
For `CC(C)COC(=O)COc1cc(Cl)c(Cl)cc1Cl`, the Potency result in test [1], in [2], in [3], in test [4], in [8] and in [11] was “inactive” in each case. The Potency result in test [15], in [17] and in test [18] was “inactive” in each case. In addition, the compound was classed as inactive in test [5], in test [6], in test [7], in test [9], in test [10] and in [12]. Also, the compound was classed as inactive in [13], in [14] and in test [16].
In the case of `O=P(O)(O)Oc1ccccc1`, the Potency entry in [1], in test [2], in test [3], in test [4], in [8] and in test [11] was “inactive” throughout. In addition, the Potency entry in test [15], in test [17], in [18] and in [19] was “inactive” throughout. For the same compound, the outcome in test [5], in test [6], in test [7], in test [9], in [10] and in [12] was inactive. Besides, the call in test [13], in test [14] and in [16] was inactive.
`C[C@H](CS)C(=O)N1CCC[C@H]1C(=O)O`: the Potency entry in [1], in test [2], in test [3], in test [4], in [8] and in test [15] was “inactive” in each case. The Potency entry in test [17], in test [18] and in test [19] was “inactive” each time. For the same compound, the compound was classed as inactive in test [5], in test [6], in [7], in test [9], in test [10] and in [12]. For the same compound, the compound was called inactive in test [13], in [14] and in test [16].
As to `O=C(C(=O)c1ccco1)c1ccco1`, the Potency result in test [1], in test [2], in test [3], in test [4], in [8] and in test [15] was “inactive” each time. The Potency result in [17], in test [18] and in test [19] was “inactive” in each case. Also, the compound was classed as inactive in test [5], in test [6], in test [7], in test [9], in test [10] and in test [12]. The compound was called inactive in [13] and in test [16].
`Cc1ccc2nc(N)[nH]c(=O)c2c1Sc1ccncc1`: the Potency was 2660 nM (active) in test [1] and 1880 nM (active) in [3]. Also, the Potency entry in test [2], in test [4], in [20], in [8], in test [11] and in test [15] was “inactive” throughout. In addition, in test [17], the Potency entry was “inactive”. Further, the outcome in test [5], in test [6], in [9], in [10], in test [12] and in test [13] was inactive. Further, the result in test [16] was inactive.
